Assay results reported in PubChem BioAssay AID1159580 (chemical genetic matrix, 2015).
“And” between values parts separate entries of the source, which are not always exact repeats. Equal values may be shown once. The whole screen tested about 5,500 compounds, of which about 2,000 (36%) were called active. About 18% were inconclusive and are not listed. Rule as the data show it: active = normalized growth mostly below about 0.91 (no sharp cut-off); inconclusive = no clear call, values can overlap the other calls; inactive = mostly above about 0.92. Some of the results follow.

Test: chemical genetic growth profiling, strain panel (AID 1159580);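 also: tested at 20 µM; growth read once vehicle control cultures reached saturation at 30 °C; 1 = growth at the plate median or of vehicle wells; lower values mean less growth of the strain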
Conditions: S. cerevisiae deletion strains, growth OD

Measured: normalized growth

C/C=C/c1ccc2c(c1)OCO2
inactive: locus YAL013W, strain DEP1, active compounds read low 1.01 | locus YAL021C, strain ccr4, active compounds read low 1.02 | locus YAL026C, strain drs2, active compounds read low 1.02 | locus YAL030W, strain snc1, active compounds read low 1.02 | locus YBL061C, strain skt5, active compounds read low 1.02 | locus YBR009C, strain hhf1, active compounds read low 1.02 | locus YBR021W, strain FUR4, active compounds read low 1.02 | locus YBR023C, strain chs3, active compounds read low 1.02 | locus YBR171W, strain sec66, active compounds read low 1.03 | locus YBR229C, strain ROT2, active compounds read low 1.01 | locus YBR231C, strain swc5, active compounds read low 1.02 | locus YBR279W, strain paf1, active compounds read low 1.02 | locus YCL011C, strain gbp2, active compounds read low 1.01 | locus YCL016C, strain dcc1, active compounds read low 1.02 | locus YCL029C, strain bik1, active compounds read low 1.01 | locus YCL061C, strain MRC1, active compounds read low 1 | locus YCL069W, strain vba3, active compounds read low 1.02 | locus YCR088W, strain abp1, active compounds read low 1.02 | locus YDL005C, strain med2, active compounds read low 1.02 | locus YDL035C, strain GPR1, active compounds read low 1.02 | locus YDL040C, strain nat1, active compounds read low 1.02 | locus YDL074C, strain BRE1, active compounds read low 1.07 | locus YDL101C, strain DUN1, active compounds read low 1.02 | locus YDL134C, strain PPH21, active compounds read low 1 | locus YDL185W, strain tfp1, active compounds read low 0.998 | locus YDL192W, strain arf1, active compounds read low 1.01 | locus YDR001C, strain nth1, active compounds read low 1 | locus YDR069C, strain doa4, active compounds read low 1.04 | locus YDR101C, strain arx1, active compounds read low 1.04 | locus YDR137W, strain rgp1, active compounds read low 0.994 | locus YDR150W, strain NUM1, active compounds read low 1.01 | locus YDR159W, strain sac3, active compounds read low 1.02 | locus YDR162C, strain NBP2, active compounds read low 1 | locus YDR195W, strain ref2 0.988 | locus YDR297W, strain sur2, active compounds read low 1.02 | locus YDR318W, strain mcm21, active compounds read low 0.991 | locus YDR334W, strain swr1, active compounds read low 1.02 | locus YDR335W, strain msn5, active compounds read low 1.02 | locus YDR388W, active compounds read low 1.01 | locus YDR392W, strain spt3, active compounds read low 0.912 | locus YDR502C, strain sam2, active compounds read low 1.01 | locus YEL003W, strain gim4, active compounds read low 1.02 | locus YEL037C, strain rad23, active compounds read low 1.01 | locus YEL061C, strain CIN8 (second series), active compounds read low 1.01 | locus YEL061C, strain CIN8, active compounds read low 1.01 | locus YER015W, strain faa2, active compounds read low 1.01 | locus YER016W, strain bim1, active compounds read low 1.02 | locus YER110C, active compounds read low 1.01 | locus YER111C, strain swi4, active compounds read low 1.01 | locus YER155C, strain BEM2 (second series), active compounds read low 0.997 | locus YER155C, strain BEM2, active compounds read low 1.01 | locus YER167W, strain BCK2, active compounds read low 1.01 | locus YFR010W, strain ubp6, active compounds read low 1.02 | locus YGL078C, strain dbp3, active compounds read low 1.02 | locus YGL086W, strain mad1, active compounds read low 1.05 | locus YGL167C, strain pmr1, active compounds read low 1.02 | locus YGL173C, strain kem1, active compounds read low 1.02 | locus YGL227W, strain vid30, active compounds read low 1.02 | locus YGL240W, strain doc1, active compounds read low 1.01 | locus YGL248W, strain PDE1, active compounds read low 1.02 | locus YGL253W, strain hxk2, active compounds read low 1.02 | locus YGR078C, strain PAC10, active compounds read low 1.01 | locus YGR135W, strain pre9, active compounds read low 1.01 | locus YGR252W, strain gcn5, active compounds read low 0.972 | locus YHR013C, strain ard1, active compounds read low 1.09 | locus YHR027C, strain rpn1, active compounds read low 1.02 | locus YHR030C, strain SLT2, active compounds read low 1.01 and 0.978 | locus YHR079C, strain IRE1 (second series), active compounds read low 1 | locus YHR079C, strain IRE1, active compounds read low 0.98 | locus YHR094C, strain hxt1, active compounds read low 0.994 | locus YHR129C, strain ARP1, active compounds read low 1.01 | locus YHR142W, strain chs7, active compounds read low 1.03 | locus YHR200W, strain rpn10, active compounds read low 1.01 | locus YIL066C, strain RNR3, active compounds read low 1.02 | locus YIL073C, strain SPO22, active compounds read low 1.06 | locus YIL125W, strain kgd1, active compounds read low 1.01 | locus YIR030C, strain dcg1, active compounds read low 0.998 | locus YJL092W, strain hpr5, active compounds read low 1.01 | locus YJL095W, strain BCK1 (second series), active compounds read low 1.02 | locus YJL095W, strain BCK1, active compounds read low 1.02 and 0.98 | locus YJL115W, strain asf1, active compounds read low 1.03 | locus YJL129C, strain trk1, active compounds read low 1.03 | locus YJL134W, strain LCB3, active compounds read low 1.01 | locus YJL154C, strain vps35, active compounds read low 1 | locus YJL164C, strain tpk1, active compounds read low 1.01 | locus YJL166W, strain qcr8, active compounds read low 1.01 | locus YJL168C, strain set2, active compounds read low 1.01 | locus YJL187C, strain SWE1 (second series), active compounds read low 1.03 | locus YJL187C, strain SWE1, active compounds read low 1.01 | locus YJR043C, strain POL32, active compounds read low 1.02 | locus YJR066W, strain TOR1, active compounds read low 0.948
